Source: PubChem BioAssay (several laboratories)
This is a sample that favours compounds with a hit; in the whole collection about 1.4% have one here.
MT1-MMP txn act = activates MT1-MMP transcription. HT1080 MT1-MMP promoter luciferase reporter, luminescence, overnight; stronger effect = higher value. activation factor at 10 µM. 86,000 compounds, 0.16% hits;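 active = activation factor of at least 2 for MT1-MMP transcription at 10 µM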
Smad3 inh = inhibitors of human Smad3 transcription factor binding; TR-FRET Smad3/Dy647-FoxH1 peptide binding, europium anti-His; inhibition, % at 25 µM; 88,000 compounds, 0.29% hits; AID 630;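 active = compounds that reduce the energy-transfer binding signal between the protein and its labelled peptide by more than half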
S1P2 ag = S1P2 (human) receptor agonism; O95136; S1P2-expressing cell line, agonist reporter read-out; activation, % at 4.5 µM; 97,000 compounds, 0.46% hits; AID 729; in the data active = activation above about 16%
GALR2 agonist = agonists of human galanin receptor 2 (GALR2) | activation, % (no concentration beside the values) | O43603 | 140,000 compounds, 0.48% hits | GALR2-expressing cells, agonist activation read-out | AID 803; in the data active = activation above about 5%, passing the limit was not always enough
Target sequence (O43603 whole entry, looked up): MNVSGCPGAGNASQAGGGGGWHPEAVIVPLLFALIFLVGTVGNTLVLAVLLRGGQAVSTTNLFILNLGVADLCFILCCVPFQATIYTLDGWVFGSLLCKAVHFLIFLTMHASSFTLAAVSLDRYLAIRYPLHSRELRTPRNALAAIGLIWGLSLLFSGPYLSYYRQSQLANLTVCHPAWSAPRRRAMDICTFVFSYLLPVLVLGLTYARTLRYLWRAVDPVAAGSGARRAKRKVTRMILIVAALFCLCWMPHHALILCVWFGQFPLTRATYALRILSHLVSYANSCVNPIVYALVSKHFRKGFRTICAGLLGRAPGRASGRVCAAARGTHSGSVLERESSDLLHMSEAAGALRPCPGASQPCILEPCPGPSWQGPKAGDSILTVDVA
GALR2 blocker = antagonists of human galanin receptor 2 (GALR2); O43603; 140,000 compounds, 0.39% hits; inhibition, % at 4 µM; AID 828; GALR2-expressing cells, antagonist mode; in the data active = inhibition above about 27%;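 note: cells stimulated with galanin 1-16 at roughly its EC80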
S1P2 blocker = S1P2 (human) receptor antagonism. cell-based S1P2 antagonist assay, inhibition at 5 uM. inhibition, % at 5 µM. 97,000 compounds, 0.21% hits. AID 736; in the data active = inhibition above about 45%;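 note: CRE beta-lactamase reporter cells expressing human S1P2 stimulated with S1P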
Of the large screens only hits and unclear results are named; the others gave an inactive call.

COc1cc2cc(c1Cl)N(C)C(=O)C[C@H](OC(=O)C(C)C)[C@]1(C)O[C@H]1[C@@H](C)[C@H]1C[C@](O)(NC(=O)O1)[C@@H](OC)/C=C\C=C(\C)C2	none (no result: MT1-MMP txn act, S1P2 ag, GALR2 agonist, GALR2 blocker, S1P2 blocker)
CN1C(=O)/C(=C/c2ccc(N3CCCCCC3)o2)C(=O)NC1=S	MT1-MMP txn act 2.2
Nc1nc2c(c(=S)[nH]1)[n]([Hg][c]1cc([N+](=O)[O-])ccc1O)c[n+]2[C@H]1O[C@H](CO)[C@@H](O)[C@@H]1O	none (no result: MT1-MMP txn act, S1P2 ag, GALR2 agonist, GALR2 blocker, S1P2 blocker)
CO[C@@H]([CH2][Hg][n]1cnc2c1c(=O)n(C)c(=O)n2C)CN1C(=O)c2ccccc2S1(=O)=O	Smad3 inh 63.6 (no result: MT1-MMP txn act, S1P2 ag, GALR2 agonist, GALR2 blocker, S1P2 blocker)
CCOC(=O)[C@@H]1[C@H]2c3ccccc3-c3ccccc3[C@@H]2C[C@H]1O	none (no result: MT1-MMP txn act, S1P2 ag, GALR2 agonist, GALR2 blocker, S1P2 blocker)
CC(C)CNC(=O)c1c(N)n(Cc2ccco2)c2nc3ccccc3nc12	S1P2 ag 32.9, GALR2 agonist 16.6
COCCNC(=O)c1c(N)n(CCC(C)C)c2nc3ccccc3nc12	S1P2 ag 16.4, GALR2 agonist 15.9
Clc1ccccc1CNC1CN2CCC1CC2 (centres undefined)	none (no result: MT1-MMP txn act, Smad3 inh, S1P2 ag, S1P2 blocker)
CC(C)CCn1c(N)c(C(=O)NCc2cccs2)c2nc3ccccc3nc21	none
C[C@H]1CCC/C=C/C2C[C@H](O)CC2[C@H](O)/C=C/C(=O)O1 (some centres undefined)	GALR2 blocker 49.4 (no result: Smad3 inh, S1P2 ag, S1P2 blocker)
CSc1ncc(/C=C2/C(=O)NC(=O)N(c3ccc(C(C)C)cc3)C2=O)cn1	GALR2 agonist 5.1 (no result: MT1-MMP txn act, Smad3 inh, S1P2 ag, S1P2 blocker)
CCCC[C@@H]1C[C@H]1[C@@H](NP(=O)(c1ccccc1)c1ccccc1)c1ccc(Cl)cc1	none (no result: Smad3 inh, S1P2 ag, GALR2 agonist, GALR2 blocker, S1P2 blocker)
CC1(C)[C@@H]2CC[C@@]1(C)CN(CCC[N+](C)(C)C)C2	none (no result: MT1-MMP txn act, S1P2 ag, GALR2 agonist, GALR2 blocker, S1P2 blocker)
O=[As](O)(O)c1ccc(Cc2ccc([As](=O)(O)O)cc2)cc1	Smad3 inh 79.2 (no result: MT1-MMP txn act, S1P2 ag, GALR2 agonist, GALR2 blocker, S1P2 blocker)
COc1cc2c(cc1OC)[C@@]13CCN4CC5=CCO[C@H]6CC(=O)N2[C@H]1[C@H]6[C@H]5C[C@H]43	none (no result: MT1-MMP txn act, Smad3 inh, S1P2 ag, S1P2 blocker)
CC(C)CNC(=O)c1c(N)n(Cc2ccc3c(c2)OCO3)c2nc3ccccc3nc12	S1P2 ag 66.6, GALR2 agonist 40.2
CCn1nc(-c2ccccc2)nc2c(=O)n(C)c(=O)nc1-2	GALR2 blocker 95.0 (no result: MT1-MMP txn act, Smad3 inh, S1P2 ag, S1P2 blocker)
CC(C)OCCCNC(=O)c1c(N)n(Cc2cccs2)c2nc3ccccc3nc12	GALR2 agonist 28.6 (no result: S1P2 ag, S1P2 blocker)
Nc1c(C(=O)NCc2ccco2)c2nc3ccccc3nc2n1CCN1CCCCC1	S1P2 ag 27.8
CC(C)CCNC(=O)c1c(N)n(Cc2ccc3c(c2)OCO3)c2nc3ccccc3nc12	S1P2 ag 129.3
CC1=NN(c2ccc(S(=O)(=O)O)cc2C)C(=[OH+])[C@@H]1N=Nc1cc(S(=O)(=O)O)ccc1C(=O)O.O.[Cr]	none (no result: MT1-MMP txn act, S1P2 ag, GALR2 agonist, GALR2 blocker, S1P2 blocker)
CC1(C)CC(=N[N-]C(N)=[SH+])CC(C)(C)N1.CC1(C)CC(=N[N-]C(N)=[SH+])CC(C)(C)N1.[Ni]	Smad3 inh 68.3 (no result: MT1-MMP txn act, S1P2 ag, GALR2 agonist, GALR2 blocker, S1P2 blocker)
C[C@@H]1CC[C@@H]2N(C1)C[C@@H]1[C@](O)([C@H](O)C[C@]3(O)[C@H]4CC[C@@H]5[C@]6(O)O[C@@]4(C[C@@]13O)[C@@]5(C)CC[C@H]6O)[C@@]2(C)O	none (no result: MT1-MMP txn act, S1P2 ag, GALR2 agonist, GALR2 blocker, S1P2 blocker)
CN1C(=O)/C(=C\c2ccc(N3CCCCC3)o2)C(=O)NC1=S	none (no result: MT1-MMP txn act, Smad3 inh)
C[C@]12CC[C@H](O[C@@H]3O[C@H](CO)[C@@H](O)[C@H](O)[C@H]3O)C[C@@H]1CC[C@@H]1[C@@H]2CC[C@]2(C)[C@@H](C3=CCOC3=O)CC[C@@]12O	Smad3 inh 56.1 (no result: MT1-MMP txn act, S1P2 ag, GALR2 agonist, GALR2 blocker, S1P2 blocker)
COc1cccc2c1C(=O)c1c(O)c3c(c(O)c1C2=O)C[C@](O)(/C(C)=N/O)C[C@@H]3O[C@@H]1C[C@H](N)[C@@H](O)[C@H](C)O1	none (no result: MT1-MMP txn act, S1P2 ag, GALR2 agonist, GALR2 blocker, S1P2 blocker)
Nc1c(C(=O)NC2CCCC2)c2nc3ccccc3nc2n1CC1CCCO1 (centres undefined)	S1P2 ag 44.4, GALR2 agonist 32.5
O=C(O)c1cccc([As]=[As]c2cccc(C(=O)O)c2)c1 (centres undefined)	Smad3 inh 54.7 (no result: MT1-MMP txn act, S1P2 ag, GALR2 agonist, GALR2 blocker, S1P2 blocker)
CCCNC(=O)c1c(N)n(Cc2ccc3c(c2)OCO3)c2nc3ccccc3nc12	none (no result: Smad3 inh)
O=C(O)/C=C/c1ccc[c]([Sb](=[O])([OH])[OH])c1	Smad3 inh 90.3 (no result: MT1-MMP txn act, S1P2 ag, GALR2 agonist, GALR2 blocker, S1P2 blocker)
C[C@H]1CC[C@]2(NC1)O[C@H]1C[C@H]3[C@H]4CC=C5C[C@@H](O)CC[C@]5(C)[C@@H]4CC[C@]3(C)[C@H]1[C@@H]2C	none (no result: MT1-MMP txn act, S1P2 ag, GALR2 agonist, GALR2 blocker, S1P2 blocker)
COC(=O)[C@@H]1c2cc3c(c(O)c2[C@@H](O)C[C@]1(C)O)C(=O)c1c(O)cc2c(c1C3=O)O[C@H]1O[C@]2(C)[C@@H](O)[C@H](N(C)C)[C@H]1O	none (no result: MT1-MMP txn act, S1P2 ag, GALR2 agonist, GALR2 blocker, S1P2 blocker)
c1ccc2c(c1)Sc1ccccc1N2C[C@H]1CN2CCC1CC2	Smad3 inh 77.4 (no result: MT1-MMP txn act, S1P2 ag, GALR2 agonist, GALR2 blocker, S1P2 blocker)
COc1cc2c(cc1OC)[C@]13CC[N@+]4(C)CC5=CCO[C@@H]6CC(=O)N2[C@@H]1[C@@H]6[C@@H]5C[C@]34O	Smad3 inh 93.0 (no result: MT1-MMP txn act, S1P2 ag, GALR2 agonist, GALR2 blocker, S1P2 blocker)
O=C(O)C[C@@H]1OCC=C2CN3CC[C@]45c6ccccc6N[C@H]4[C@H]1[C@H]2C[C@H]35	none (no result: MT1-MMP txn act, S1P2 ag, GALR2 agonist, GALR2 blocker, S1P2 blocker)
CN1C[C@@H](C(=O)N[C@@]2(C)O[C@@]3(O)[C@H]4CCCN4C(=O)[C@@H](Cc4ccccc4)N3C2=O)C=C2c3cccc4[nH]cc(c34)C[C@@H]21	none (no result: MT1-MMP txn act, S1P2 ag, GALR2 agonist, GALR2 blocker, S1P2 blocker)
COc1ccc(Cn2c(N)c(C(=O)NCc3ccco3)c3nc4ccccc4nc32)cc1OC	none
COC(=O)c1c(C)ccc2c(O)c3c(cc12)C(=O)c1c2c(cc(O)c1C3=O)[C@@]1(C)O[C@@](C)(O2)[C@@H](O)[C@H](N(C)C)[C@H]1O	Smad3 inh 94.4 (no result: MT1-MMP txn act, S1P2 ag, GALR2 agonist, GALR2 blocker, S1P2 blocker)
CC(C)OC(=O)c1c(N)n(Cc2ccco2)c2nc3ccccc3nc12	none
